# Measurements as given in the supplement of paper PMC10849652.
# Targets with a hit are over-represented here; the source holds about 7,900 in all. About 0.6% of all pairs of compound and target were hits. A number with no mark means an inactive call.
# Key:
# Assay in all cases: log2 fold change, soluble protein after heating vs DMSO (PISA); higher = thermal stabilisation; K562 cells, 10 uM, 30 min; active = over 0.2 and 3.5 SD of the protein, either way, in both replicates (recomputed)
# bafetinib = compound: Cc1ccc(NC(=O)c2ccc(CN3CC[C@H](N(C)C)C3)c(C(F)(F)F)c2)cc1Nc1nccc(-c2cncnc2)n1 [bafetinib]
# Outline: (§1)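 Soluble protein was quantified by TMTpro 16plex LC-MS/MS after channel sums were equalised. It was obtained as the supernatant after 21,000xg for 90 min from pooled aliquots of K562 cells (2×10^6 cells/mL, 10 μM compound, 30 min) heated for 3 min across 48°C-58°C and extracted in PBS with 0.5% NP-40 at 4°C. Thermal stability values are relative to control samples and come from duplicates. They are given as log2 fold changes.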
# [1] = compound: Cc1cccc(CC(=O)N2CCc3c2ccc(-c2cn(C)c4ncnc(N)c24)c3F)n1
# Outline: as §1
# nilotinib = compound: Cc1cn(-c2cc(NC(=O)c3ccc(C)c(Nc4nccc(-c5cccnc5)n4)c3)cc(C(F)(F)F)c2)cn1 [nilotinib]
# Outline: as §1
# [2] = compound: Cc1nc(Nc2n[nH]c3c2CN(C(=O)N[C@H](CN(C)C)c2ccccc2)C3(C)C)c2sccc2n1
# Outline: as §1
# dasatinib = compound: Cc1nc(Nc2ncc(C(=O)Nc3c(C)cccc3Cl)s2)cc(N2CCN(CCO)CC2)n1 [dasatinib]
# Outline: as §1
# [3] = compound: Cc1ncc(-c2ccnc(Nc3ccc(S(C)(=O)=O)cc3)n2)n1C(C)C
# Outline: as §1
# [4] = compound: Cn1cc(-c2ccc3c(c2)CCN3C(=O)Cc2cccc(C(F)(F)F)c2)c2c(N)ncnc21
# Outline: as §1
# [5] = compound: Cn1cc(-c2ccc3nnc(C(F)(F)c4ccc5ncccc5c4)n3n2)cn1
# Outline: as §1
# tipifarnib = compound: Cn1cncc1[C@@](N)(c1ccc(Cl)cc1)c1ccc2c(c1)c(-c1cccc(Cl)c1)cc(=O)n2C [tipifarnib]
# Outline: as §1
# mubritinib = compound: FC(F)(F)c1ccc(/C=C/c2nc(COc3ccc(CCCCn4ccnn4)cc3)co2)cc1 [mubritinib]
# Outline: as §1
# [6] = compound: NC(=O)Nc1cc(-c2cccc(F)c2)sc1C(=O)N[C@H]1CCCNC1
# Outline: as §1
# [7] = compound: NC(=O)c1cnc(N[C@@H]2CCCC[C@@H]2N)nc1Nc1cccc(-n2nccn2)c1
# Outline: as §1
# [8] = compound: NC1(c2ccc(-c3nc4ccn5c(=O)[nH]nc5c4cc3-c3ccccc3)cc2)CCC1
# Outline: as §1
# [9] = compound: NCC(=O)Nc1ccc(-n2nc(C(F)(F)F)cc2-c2ccc3c(ccc4ccccc43)c2)cc1
# Outline: as §1
# entinostat = compound: Nc1ccccc1NC(=O)c1ccc(CNC(=O)OCc2cccnc2)cc1 [entinostat]
# Outline: as §1
# vorinostat = compound: O=C(CCCCCCC(=O)Nc1ccccc1)NO [vorinostat]
# Outline: as §1
# citarinostat = compound: O=C(CCCCCCNC(=O)c1cnc(N(c2ccccc2)c2ccccc2Cl)nc1)NO [citarinostat]
# Outline: as §1
# silmitasertib = compound: O=C(O)c1ccc2c(c1)nc(Nc1cccc(Cl)c1)c1ccncc12 [silmitasertib]
# Outline: as §1
# [10] = compound: O=C1NC(=O)C(c2cnc3ccccn23)=C1c1cn2c3c(cc(F)cc13)CN(C(=O)N1CCCCC1)CC2
# Outline: as §1
# [11] = compound: c1cc(OCCN2CCCCC2)cc(-c2n[nH]c3ccc(-c4nnc[nH]4)cc23)c1
# Outline: as §1
# Chain of UniProt P06730 (P06730 whole entry, looked up): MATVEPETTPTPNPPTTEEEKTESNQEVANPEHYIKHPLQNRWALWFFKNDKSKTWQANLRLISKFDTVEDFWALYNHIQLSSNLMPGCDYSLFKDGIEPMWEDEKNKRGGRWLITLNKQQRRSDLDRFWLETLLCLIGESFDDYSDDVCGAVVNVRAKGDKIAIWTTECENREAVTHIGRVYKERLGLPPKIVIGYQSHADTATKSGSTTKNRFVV
# Chain of UniProt Q9Y485 (Q9Y485 whole entry, looked up): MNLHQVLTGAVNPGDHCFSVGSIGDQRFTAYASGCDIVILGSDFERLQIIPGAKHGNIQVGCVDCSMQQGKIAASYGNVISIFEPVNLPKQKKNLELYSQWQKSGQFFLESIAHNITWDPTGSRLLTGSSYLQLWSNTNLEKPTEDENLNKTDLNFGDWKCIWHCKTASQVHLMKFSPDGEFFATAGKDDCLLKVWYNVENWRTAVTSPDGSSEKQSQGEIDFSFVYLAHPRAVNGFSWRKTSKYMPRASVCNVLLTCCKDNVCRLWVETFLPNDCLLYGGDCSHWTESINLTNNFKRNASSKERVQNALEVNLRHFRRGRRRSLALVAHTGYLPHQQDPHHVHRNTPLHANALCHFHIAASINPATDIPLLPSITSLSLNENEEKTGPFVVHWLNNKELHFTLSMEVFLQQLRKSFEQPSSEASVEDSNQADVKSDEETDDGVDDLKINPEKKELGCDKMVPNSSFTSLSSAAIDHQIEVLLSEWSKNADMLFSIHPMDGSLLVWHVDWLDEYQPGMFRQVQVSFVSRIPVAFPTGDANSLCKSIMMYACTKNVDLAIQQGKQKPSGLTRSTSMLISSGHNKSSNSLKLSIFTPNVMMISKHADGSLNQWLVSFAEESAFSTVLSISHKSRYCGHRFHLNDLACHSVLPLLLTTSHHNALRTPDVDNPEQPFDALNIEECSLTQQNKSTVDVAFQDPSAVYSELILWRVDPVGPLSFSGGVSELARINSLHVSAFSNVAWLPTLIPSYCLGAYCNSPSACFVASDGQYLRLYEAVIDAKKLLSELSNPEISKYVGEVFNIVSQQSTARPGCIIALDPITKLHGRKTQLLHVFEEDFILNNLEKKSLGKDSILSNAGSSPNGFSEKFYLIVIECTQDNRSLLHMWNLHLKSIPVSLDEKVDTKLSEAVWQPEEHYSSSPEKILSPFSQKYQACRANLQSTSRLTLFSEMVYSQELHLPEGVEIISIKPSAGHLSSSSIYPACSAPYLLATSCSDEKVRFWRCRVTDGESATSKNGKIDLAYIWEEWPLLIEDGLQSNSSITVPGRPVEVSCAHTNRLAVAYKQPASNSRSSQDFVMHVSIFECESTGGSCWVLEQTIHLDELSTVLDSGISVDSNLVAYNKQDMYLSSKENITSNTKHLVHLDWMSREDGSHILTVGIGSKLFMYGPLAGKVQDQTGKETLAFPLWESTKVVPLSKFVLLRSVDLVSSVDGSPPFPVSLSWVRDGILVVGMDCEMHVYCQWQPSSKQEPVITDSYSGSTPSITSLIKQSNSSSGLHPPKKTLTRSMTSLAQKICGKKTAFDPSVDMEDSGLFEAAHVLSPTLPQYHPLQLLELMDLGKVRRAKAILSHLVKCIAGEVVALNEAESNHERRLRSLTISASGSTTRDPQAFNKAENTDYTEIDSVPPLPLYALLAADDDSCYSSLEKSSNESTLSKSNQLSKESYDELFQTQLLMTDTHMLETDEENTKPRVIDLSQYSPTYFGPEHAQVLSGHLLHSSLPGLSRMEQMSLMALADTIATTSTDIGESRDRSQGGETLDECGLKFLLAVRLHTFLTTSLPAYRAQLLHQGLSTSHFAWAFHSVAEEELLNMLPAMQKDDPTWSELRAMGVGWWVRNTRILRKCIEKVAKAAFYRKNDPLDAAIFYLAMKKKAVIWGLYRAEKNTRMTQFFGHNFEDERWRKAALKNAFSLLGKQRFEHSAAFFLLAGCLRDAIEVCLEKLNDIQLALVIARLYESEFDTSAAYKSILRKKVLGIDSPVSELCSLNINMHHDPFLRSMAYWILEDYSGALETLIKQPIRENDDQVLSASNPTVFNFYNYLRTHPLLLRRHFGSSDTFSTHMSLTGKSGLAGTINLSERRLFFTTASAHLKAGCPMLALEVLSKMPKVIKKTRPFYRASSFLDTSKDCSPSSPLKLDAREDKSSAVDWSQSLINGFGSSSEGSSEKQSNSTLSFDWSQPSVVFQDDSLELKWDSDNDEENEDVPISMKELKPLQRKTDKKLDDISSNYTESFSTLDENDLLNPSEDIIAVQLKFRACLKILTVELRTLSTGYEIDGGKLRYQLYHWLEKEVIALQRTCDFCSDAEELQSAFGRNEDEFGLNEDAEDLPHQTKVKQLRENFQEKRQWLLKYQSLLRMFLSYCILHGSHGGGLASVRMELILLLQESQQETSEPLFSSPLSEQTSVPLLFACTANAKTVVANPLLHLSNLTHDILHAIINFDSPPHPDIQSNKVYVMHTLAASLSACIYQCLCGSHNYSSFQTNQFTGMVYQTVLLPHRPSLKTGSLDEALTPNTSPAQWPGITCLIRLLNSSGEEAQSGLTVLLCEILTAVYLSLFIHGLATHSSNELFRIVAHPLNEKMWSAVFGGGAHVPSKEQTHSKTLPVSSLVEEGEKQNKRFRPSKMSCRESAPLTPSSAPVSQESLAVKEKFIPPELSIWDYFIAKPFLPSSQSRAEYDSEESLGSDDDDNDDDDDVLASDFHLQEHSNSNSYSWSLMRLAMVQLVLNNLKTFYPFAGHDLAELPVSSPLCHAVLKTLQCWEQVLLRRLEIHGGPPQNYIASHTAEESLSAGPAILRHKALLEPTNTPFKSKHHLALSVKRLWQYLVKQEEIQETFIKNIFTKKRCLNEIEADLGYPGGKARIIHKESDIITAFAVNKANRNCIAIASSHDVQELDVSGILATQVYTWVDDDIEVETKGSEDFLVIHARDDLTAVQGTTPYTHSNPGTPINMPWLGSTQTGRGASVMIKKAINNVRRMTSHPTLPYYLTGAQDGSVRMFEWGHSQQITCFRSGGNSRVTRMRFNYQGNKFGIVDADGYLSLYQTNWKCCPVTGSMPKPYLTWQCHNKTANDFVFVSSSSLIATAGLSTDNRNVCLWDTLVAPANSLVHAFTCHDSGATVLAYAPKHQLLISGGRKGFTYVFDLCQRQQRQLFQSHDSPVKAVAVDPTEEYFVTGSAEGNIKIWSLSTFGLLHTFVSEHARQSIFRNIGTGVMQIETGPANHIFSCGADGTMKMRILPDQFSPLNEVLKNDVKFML
# Chain of UniProt Q9HBU6 (Q9HBU6 whole entry, looked up): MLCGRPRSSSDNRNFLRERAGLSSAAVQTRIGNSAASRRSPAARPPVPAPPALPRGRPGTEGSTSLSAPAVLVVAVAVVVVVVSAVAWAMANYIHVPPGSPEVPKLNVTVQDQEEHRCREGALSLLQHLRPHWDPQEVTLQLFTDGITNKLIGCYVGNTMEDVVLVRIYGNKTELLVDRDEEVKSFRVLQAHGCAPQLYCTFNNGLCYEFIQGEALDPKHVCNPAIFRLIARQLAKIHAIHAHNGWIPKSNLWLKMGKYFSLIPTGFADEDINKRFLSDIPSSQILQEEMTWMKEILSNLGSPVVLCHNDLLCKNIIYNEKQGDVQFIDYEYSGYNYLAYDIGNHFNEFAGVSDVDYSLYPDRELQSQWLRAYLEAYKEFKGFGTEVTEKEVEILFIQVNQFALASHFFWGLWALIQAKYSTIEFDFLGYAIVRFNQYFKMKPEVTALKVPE
# Chain of UniProt Q6IAN0 (Q6IAN0 whole entry, looked up): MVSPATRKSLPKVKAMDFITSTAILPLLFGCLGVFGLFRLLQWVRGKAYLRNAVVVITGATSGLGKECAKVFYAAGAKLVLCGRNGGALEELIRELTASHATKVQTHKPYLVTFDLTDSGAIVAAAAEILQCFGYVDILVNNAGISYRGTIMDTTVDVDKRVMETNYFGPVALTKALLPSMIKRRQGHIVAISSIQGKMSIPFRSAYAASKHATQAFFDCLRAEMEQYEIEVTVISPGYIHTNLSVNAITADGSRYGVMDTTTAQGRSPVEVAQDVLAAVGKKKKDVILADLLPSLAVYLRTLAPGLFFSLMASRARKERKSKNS
# Chain of UniProt P53634 (P53634 whole entry, looked up): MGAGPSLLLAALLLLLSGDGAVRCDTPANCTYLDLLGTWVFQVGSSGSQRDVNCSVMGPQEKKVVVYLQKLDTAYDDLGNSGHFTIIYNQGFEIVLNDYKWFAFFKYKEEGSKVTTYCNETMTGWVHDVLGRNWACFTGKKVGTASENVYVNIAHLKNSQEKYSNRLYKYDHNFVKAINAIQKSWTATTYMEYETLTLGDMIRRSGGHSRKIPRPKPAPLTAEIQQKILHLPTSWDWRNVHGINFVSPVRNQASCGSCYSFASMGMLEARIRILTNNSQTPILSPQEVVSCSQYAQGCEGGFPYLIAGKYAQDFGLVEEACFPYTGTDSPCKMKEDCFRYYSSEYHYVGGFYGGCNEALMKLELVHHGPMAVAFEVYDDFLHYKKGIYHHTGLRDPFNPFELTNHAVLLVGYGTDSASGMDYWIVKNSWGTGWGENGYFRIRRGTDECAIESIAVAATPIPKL
# Chain of UniProt Q8N128 (Q8N128 whole entry, looked up): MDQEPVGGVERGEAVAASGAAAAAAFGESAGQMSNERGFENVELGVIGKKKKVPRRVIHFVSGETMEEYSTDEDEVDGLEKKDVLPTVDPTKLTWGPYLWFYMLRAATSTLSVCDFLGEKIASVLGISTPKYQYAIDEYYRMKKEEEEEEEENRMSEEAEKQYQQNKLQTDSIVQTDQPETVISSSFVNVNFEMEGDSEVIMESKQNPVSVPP
# Chain of UniProt Q9NXW2 (Q9NXW2 whole entry, looked up): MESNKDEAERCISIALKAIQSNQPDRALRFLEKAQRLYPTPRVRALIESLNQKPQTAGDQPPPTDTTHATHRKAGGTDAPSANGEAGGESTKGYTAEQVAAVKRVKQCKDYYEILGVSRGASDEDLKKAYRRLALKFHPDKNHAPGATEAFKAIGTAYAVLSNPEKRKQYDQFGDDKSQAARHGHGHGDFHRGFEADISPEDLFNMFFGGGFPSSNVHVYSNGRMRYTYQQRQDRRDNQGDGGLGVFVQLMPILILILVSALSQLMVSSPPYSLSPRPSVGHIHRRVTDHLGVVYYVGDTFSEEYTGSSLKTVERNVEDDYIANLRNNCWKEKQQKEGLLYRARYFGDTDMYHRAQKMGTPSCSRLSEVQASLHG
Target,log2 fold change (bafetinib),log2 fold change [1],log2 fold change (nilotinib),log2 fold change [2],log2 fold change (dasatinib),log2 fold change [3],log2 fold change [4],log2 fold change [5],log2 fold change (tipifarnib),log2 fold change (mubritinib),log2 fold change [6],log2 fold change [7],log2 fold change [8],log2 fold change [9],log2 fold change (entinostat),log2 fold change (vorinostat),log2 fold change (citarinostat),log2 fold change (silmitasertib),log2 fold change [10],log2 fold change [11]
ETNK1 (UniProt Q9HBU6),-0.042,0.037,-0.043,0.08,-0.07,0.06,0.026,0.008,-0.183,0.036,0.25 (active),0.011,-0.144,-0.057,0.089,-0.01,0.019,0.041,0.208,-0.084
CWC27 (UniProt Q6UX04),-0.147,-0.059,-0.058,-0.094,-0.087,0.132,0.056,0.022,-0.146,0.109,-0.062,0.016,-0.142,-0.103,0.113,0.062,0.089,0.062,-0.092,0.026
DDX46 (UniProt Q7L014),0.196,0.094,0.271,-1.44 (active),-0.084,0.1,0.104,0.102,-0.113,0.604 (active),-0.185,-0.087,-0.178,-0.197,0.095,0,0.103,0.018,-0.243,0.084
ECPAS (UniProt Q5VYK3),0.031,0.105,-0.067,-0.038,-0.255 (active),0.077,-0.011,-0.043,-0.202,0.021,-0.009,-0.024,-0.169,-0.035,0.073,0.077,0.08,0.071,-0.038,-0.032
DAG1 (UniProt Q14118),0.03,-0.076,0.085,0.003,0.025,-0.008,-0.001,0.073,0.035,0.05,-0.035,0.123,0.081,-0.054,-0.013,0.023,-0.015,-0.005,-0.015,-0.001
DHRS7B (UniProt Q6IAN0),0.001,0.213,0.114,0.01,-0.066,0.056,0.047,-0.113,0.008,-0.023,-0.099,0.083,-0.012,0.117,-0.014,0.16,0.01,-0.05,-0.113,0.077
EXOC2 (UniProt Q96KP1),0.021,-0.089,-0.002,-0.135,-0.301,0.028,-0.011,-0.081,-0.066,0.035,0.039,-0.084,-0.218,-0.024,0.052,-0.013,0.105,0.035,0.028,-0.102
EIF4E isoform 2 (UniProt P06730),0.012,0.05,0.199,-0.072,0.013,0.272,0.125,0.082,-0.029,0.045,0.005,0.226,0.059,0.126,-0.073,-0.01,-0.026,0.102,-0.044,0.141
CTSC (UniProt P53634),-0.452 (active),-0.004,-0.008,0,0.046,-0.033,0.041,0.004,-0.039,0.056,0.019,-0.015,-0.11,0.086,-0.053,-0.016,0.015,-0.053,-0.057,0.063
DNAJB12 (UniProt Q9NXW2),-0.057,0.007,-0.158,0.041,-0.068,0.015,-0.04,-0.039,0.016,0.01,-0.03,-0.018,-0.048,-0.029,0.001,0.027,0.027,0.079,-0.038,0.002
DIAPH1 (UniProt O60610),0.088,0.057,-0.011,-0.197,-0.055,0.077,-0.083,-0.035,-0.077,0.039,-0.156,-0.085,-0.067,-0.064,0.024,0.066,0.056,0.115,0.178,-0.046
DMXL1 (UniProt Q9Y485),-0.14,-0.034,-0.002,0.018,-0.099,-0.012,0.021,0.021,-0.035,-0.053,-0.026,-0.075,-0.052,-0.015,0.033,0.069,0.005,0.04,-0.007,-0.071
DCAF16 (UniProt Q9NXF7),-0.051,-0.056,-0.005,-0.004,-0.179,0.005,-0.031,0.091,-0.155,-0.085,-0.122,-0.109,-0.09,-0.036,0.02,0.004,0.07,0.082,-0.09,-0.041
ERCC2 (UniProt P18074),0.094,0.061,-0.014,-0.175,-0.185,-0.022,0.05,0.01,-0.062,0.114,-0.015,-0.011,-0.109,0.004,0.014,0.045,0.103,-0.052,-0.092,-0.039
EXOC4 (UniProt Q96A65),0.012,0.11,-0.068,-0.155,-0.15,-0.031,-0.026,0.013,-0.088,0.078,0.081,-0.216,-0.205,-0.051,0.078,0.174,0.16,0.091,0.044,-0.094
FAM177A1 isoform 2 (UniProt Q8N128),-0.125,-0.007,-0.113,0.005,-0.098,-0.044,0.038,-0.005,-0.01,0.004,0.047,-0.053,-0.023,-0.038,0.007,0.072,0.047,0.029,-0.089,0.002
